# Data reported in ChEMBL document CHEMBL1157539, “Thousands of chemical starting points for antimalarial lead identification” (Nature, 2010).
# Experiments:
# Type in all cases: functional
# Plasmodium falciparum [1] = experiment: GSK_TCMDC: Inhibition of Plasmodium falciparum 3D7 in whole red blood cells, using parasite LDH activity as an index of growth. Test compounds present at 2uM
# Plasmodium falciparum [2] = experiment: GSK_TCMDC: Inhibition of Plasmodium falciparum Dd2 in whole red blood cells, using parasite LDH activity as an index of growth. Test compounds present at 2uM
# HepG2 = experiment: GSK_TCMDC: Percent inhibition of human HepG2 cell line. Test compounds present at 10uM.
SMILES,Inhibition (Plasmodium falciparum [1]) [%],Inhibition (Plasmodium falciparum [2]) [%],Inhibition (HepG2) [%]
CS(=O)(=O)c1cccc(-c2cnc3[nH]cc(-c4cccc(CCN)c4)c3c2)c1.O=C(O)C(F)(F)F,99,74,0
COc1ccccc1OCCN(CC(O)COc1cccc2[nH]c3ccccc3c12)CC(O)COc1cccc2[nH]c3ccccc3c12 (configuration not stated),97,96,16
CCN(CC)CCN(Cc1ccc(-c2ccc(C(F)(F)F)cc2)cc1)C(=O)Cn1cc(CCCCc2cccc(F)c2F)c(=O)c2ccccc21.O=C(O)C(O)C(O)C(=O)O,90,22,18
COc1c(C2CCN(CCCCNC(=O)c3ccc(-c4ccc(Cl)cc4)cc3)CC2)ccc2c1C(C)(C)CCC2(C)C,95,42,94
CCCCN1CCN(Cc2cccc(NC(=O)c3ccc(Cl)c(Cl)c3)c2)CC1.O=C(O)C(F)(F)F,88,24,21
Cl.O=C(NCCCCN1CCC(c2ccc3c(c2OC(=O)c2ccc(NC(=O)c4ccc(Cl)cc4)cc2)CCCC3)CC1)c1ccc(NC(=O)c2ccc(Cl)cc2)cc1,100,99,62
CNC(=O)Cc1ccc(C(=O)Nc2cccc(-c3cccc(-c4nc5cccc(C)c5[nH]4)c3)c2)cc1,96,53,15
CC(C)c1ccc(NC(=O)c2cccc(CN3CCCN(Cc4cccc(O)c4)CC3)c2)cc1.O=C(O)C(F)(F)F,97,33,25
COc1ccc(NC(=O)Nc2ccc(-c3ccc(-c4nc5ccccc5[nH]4)cc3)cc2)cc1,100,27,22
COc1cc2nc(N3CCN(c4cc(C)ccc4C)CC3)nc(N)c2cc1OC.Cl,98,12,66
FC(F)(F)c1ccc2[nH]c(-c3ccc(-c4cccc(CNCCN5CCNCC5)c4)s3)nc2c1.O=C(O)C(F)(F)F,91,39,22
O=C(Nc1ccc(OC2CCN(Cc3ccccc3)CC2)c(Cl)c1)c1cccs1.O=C(O)C(F)(F)F,96,95,2
O=C(Nc1cccc(CN2CCCN(Cc3ccccc3)CC2)c1)c1ccc(-c2ccccc2)cc1.O=C(O)C(F)(F)F,85,8,45
N#Cc1cncc(-c2nc3c(N4CCCC(N)C4)cccc3n2CCNCc2ccccc2)c1.O=C(O)C(F)(F)F (configuration not stated),100,1,8
COc1cccc(C(=O)NCCc2cccc(Cl)c2)c1OCc1ccccc1,85,0,0
Cc1cnc(N)c(/C=C/c2cncc(C(=O)NCCc3ccc(Cl)cc3Cl)c2)c1.Cl,–,100,2
O=C(NCCc1ccc(O)cc1)n1c2ccccc2c2ccccc21,83,76,3
CCN(CCNc1nc(NCCc2cnc[nH]2)nc(N(CCC#N)Cc2ccccc2)n1)c1cccc(C)c1,100,92,13
COc1ccc2nc3cc(Cl)ccc3c(Nc3ccc(O)c(CN4CC5CCC(CC5)C4)c3)c2c1.Cl,100,100,17
Fc1cc(Cl)ccc1Nc1ccnc2cc(-c3ccc(CN4CCOCC4)o3)ccc12,99,98,33
COc1cc(CNCCCCCCNCc2cc(OC)c3ccccc3c2OC)c(OC)c2ccccc12.CS(=O)(=O)O,100,40,99
Cc1nn(-c2cccc(C(F)(F)F)c2)c2sc(C(=O)NC3CCN(C(C)C)CC3)cc12,94,20,98
CN1CCN(CCCSc2ccc3c(c2)ncn3-c2cc(OCc3ccccc3C(F)(F)F)c(C(N)=O)s2)CC1.O=CO,100,86,28
Fc1ccc2c(NN=Cc3ccccc3F)ccnc2c1,100,99,10
O=C(Nc1ccc(Br)c(Cl)c1)c1cc([N+](=O)[O-])cc2cn[nH]c12,99,63,49
CC1=C(C(=O)Nc2ccccc2)C(c2ccc([N+](=O)[O-])cc2)n2ncc(C(=O)Nc3ccccc3)c2N1 (configuration not stated),86,68,9
